The results in this text go back to PubChem BioAssay (EPA / NIEHS).

Results filed as inconclusive are left out. Calls of active or inactive are those of the source. The calls were made as follows: active = hit-call score of the fitted dose curve at least 0.9, where 1 is the maximum; inconclusive = response in the unintended direction; inactive = score below 0.9.

The assay is described as follows: ACEA_ER_80hr: ACEA Biosciences xCELLigence Real-Time Cell Analysis on Estrogen Receptor Agonism for Proliferation (AID 2282667). Particulars: T47D proliferation, impedance (xCELLigence), 80 h. In outline: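 T-47D cells monitored by electrical impedance (xCELLigence) with compound present throughout; 80 h timepoint, positive-direction fitting versus DMSO. Eight-point 1:4 dilutions from 100 uM final, duplicate plates.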
As to `CCc1c(Br)c(Br)c(Br)c(Br)c1Br`, the result was inactive.

Take `O=C(CC(=O)C(F)(F)C(F)(F)F)C(F)(F)F`: the molecule was called inactive.

With `CCC(=O)OCCc1ccccc1`, the molecule was classed as inactive.

On to `FC(F)(F)C(F)(F)C(F)(F)C(F)(F)C(F)(F)C(F)(F)CCS`, for which the molecule was called inactive.

In the case of `O=C(O)C(F)(OC(F)(F)C(F)(OC(F)(F)C(F)(F)C(F)(F)F)C(F)(F)F)C(F)(F)F` (centres undefined), the molecule was classed as inactive.

As for `Cc1cc(C)cc(O)c1`, the molecule was called inactive. What is called AC50 is the midpoint of the concentration-response curve, whichever way the signal moves. With `CN(C)Cc1ccccc1O`, the AC50 was 4580 nM (active). Take `CC(CCl)OP(=O)(OC(C)CCl)OC(C)CCl` (centres undefined): the result was inactive. Consider `Cc1cccc(N(C)C)c1`, for which the call was inactive.

With `Cc1ccc(S(=O)(=O)OCC(F)(F)C(F)(F)C(F)(F)C(F)(F)C(F)(F)C(F)F)cc1`, the molecule was classed as inactive. In the case of `C=CC(=O)OCC(F)(F)C(F)(F)C(F)(F)C(F)(F)COC(=O)C=C`, the outcome was inactive. Still for that read-out and setting: the entry for `CCCCCC=O` is “inactive”; for `O=C(O)C(F)(F)C(F)(F)C(F)(F)C(F)(F)F` it is “inactive”.

`FC(F)(I)C(F)(F)C(F)(F)C(F)(F)I`: the AC50 is 312 nM (active). On the same count and under the same terms, then `O=C(OCCOCCOCCOC(=O)c1ccccc1)c1ccccc1`, with 10800 nM (active). On to `CC(C)=CCCC(C)CCOC(=O)C(C)C` (centres undefined), for which the molecule was classed as inactive. Consider `CCCCOCCOCCOC(=O)CCCCC(=O)OCCOCCOCCCC`, for which the molecule was classed as inactive.

As for `CC(Cc1ccc(O)c(O)c1)C(C)Cc1ccc(O)c(O)c1` (centres undefined), the molecule was called inactive. Take `c1ccc(B(c2ccccc2)c2ccccc2)cc1`: the AC50 is 7090 nM (active). As for `COC(=O)C1CCC(C(=O)OC)CC1` (centres undefined), the call was inactive. The same measure, in the same setting: then `O=S(=O)(O)c1ccc2ccccc2c1`, with “inactive”; and `FC(F)(F)C(F)(F)CNCC(F)(F)C(F)(F)F`, with “inactive”.

For the molecule `C=CC(=O)OCC(F)(F)C(F)(F)C(F)(F)C(F)(F)C(F)(F)C(F)(F)C(F)(F)F`, the molecule was classed as inactive. As to `NC(=O)C(F)(F)C(F)(F)C(F)(F)C(F)(F)F`, the outcome was inactive.

With `FC(F)(F)C(F)(F)C(F)(F)C(F)(F)C(F)(F)CCI`, the call was inactive. Same read-out and setting: then `CCN(CC)c1ccc2c(C)cc(=O)oc2c1`, with “inactive”; and `CCCCCCCCCCCCCCCC[N+](C)(C)Cc1ccccc1`, with “inactive”.

Consider `Nc1ccc([N+](=O)[O-])cc1O`, for which the molecule was called inactive. On to `FC(F)(F)C(F)(F)C(F)(F)C(F)(F)C(F)(F)C(F)(F)C(F)(F)C(F)(F)CCS`, for which the call was inactive. The same measure, in the same setting: the entry for `OC[C@@H](O)[C@@H](O)[C@H](O)[C@@H](O)CO` is “inactive”. `C(=C(c1ccccc1)c1ccccc1)c1ccccc1`: the AC50 was 647 nM (active). With `C=CC/C=C/C/C=C/C/C=C/C`, the molecule was classed as inactive. Take `OCCCC(F)(F)C(F)(F)C(F)(F)C(F)(F)C(F)(F)C(F)(F)C(F)(F)F`: the outcome was inactive. Take `c1ccc(-c2ccccc2-c2ccccc2)cc1`: the AC50 is 534 nM (active).
